Measurements from PMC7862700, “An all-to-all approach to the identification of sequence-specific readers for epigenetic DNA modifications on cytosine”.

Key:
Assay in all cases: DAPPL (digital affinity profiling via proximity ligation, sequencing); 10 mM Tris-HCl pH 7.5, 50 mM NaCl, 1 mM DTT, 4% glycerol, room temperature, 30 min; GST-TFs on glutathione beads, 16-mer random dsDNA library, 0.1% formaldehyde crosslink after washing; high values mean tight binding
Conditions in all cases: protein: recombinant; tags: N-terminal GST; dsDNA, one strand shown
FLI1 = target: T1, FLI1 (Homo sapiens, UniProt Q01543 1-452)
T1 sequence: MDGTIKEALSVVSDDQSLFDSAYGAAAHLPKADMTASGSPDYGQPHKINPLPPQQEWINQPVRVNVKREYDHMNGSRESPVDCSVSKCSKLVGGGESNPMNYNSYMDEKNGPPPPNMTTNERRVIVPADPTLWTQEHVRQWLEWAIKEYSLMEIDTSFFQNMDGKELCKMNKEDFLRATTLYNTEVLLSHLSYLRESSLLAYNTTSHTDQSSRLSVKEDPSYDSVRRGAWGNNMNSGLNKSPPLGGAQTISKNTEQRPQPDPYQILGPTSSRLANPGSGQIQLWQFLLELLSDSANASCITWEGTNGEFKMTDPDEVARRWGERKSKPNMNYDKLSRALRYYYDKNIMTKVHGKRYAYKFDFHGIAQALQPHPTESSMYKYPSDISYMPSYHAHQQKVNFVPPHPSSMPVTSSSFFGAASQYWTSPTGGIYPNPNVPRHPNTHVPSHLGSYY
How it was run: (§1)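 Binding signal is defined as a hexamer's read frequency for one factor over its frequency for the tag-only sample. To obtain reads, GST-fused human transcription factors were expressed in yeast, captured on glutathione beads, barcoded with DNA and pooled with that sample. Pools met 200 nmole of a 16-mer random double-stranded DNA library in Tris/NaCl/DTT/glycerol buffer for 30 min at room temperature before washing, 0.1% formaldehyde crosslinking, proximity ligation (BsaI/T4 ligase, 1 h, 37 °C), PCR and Illumina NextSeq500 sequencing.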

ELK1 = target: T2, ELK1 (Homo sapiens, UniProt P19419 1-428)
T2 sequence: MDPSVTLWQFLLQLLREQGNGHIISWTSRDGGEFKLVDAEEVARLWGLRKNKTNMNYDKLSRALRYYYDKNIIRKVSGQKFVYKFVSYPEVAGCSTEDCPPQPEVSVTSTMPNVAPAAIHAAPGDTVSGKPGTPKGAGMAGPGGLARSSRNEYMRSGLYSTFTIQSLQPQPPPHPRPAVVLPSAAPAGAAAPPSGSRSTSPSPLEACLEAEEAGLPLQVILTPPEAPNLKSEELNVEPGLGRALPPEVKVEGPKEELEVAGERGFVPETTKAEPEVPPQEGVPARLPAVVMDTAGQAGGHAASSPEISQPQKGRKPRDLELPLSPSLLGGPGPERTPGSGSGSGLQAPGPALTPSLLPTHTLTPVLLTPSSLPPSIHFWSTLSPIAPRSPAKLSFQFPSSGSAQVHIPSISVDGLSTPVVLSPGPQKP
How it was run: as §1

GABPA = target: T3, GABPA (Homo sapiens, UniProt Q06546 1-454)
T3 sequence: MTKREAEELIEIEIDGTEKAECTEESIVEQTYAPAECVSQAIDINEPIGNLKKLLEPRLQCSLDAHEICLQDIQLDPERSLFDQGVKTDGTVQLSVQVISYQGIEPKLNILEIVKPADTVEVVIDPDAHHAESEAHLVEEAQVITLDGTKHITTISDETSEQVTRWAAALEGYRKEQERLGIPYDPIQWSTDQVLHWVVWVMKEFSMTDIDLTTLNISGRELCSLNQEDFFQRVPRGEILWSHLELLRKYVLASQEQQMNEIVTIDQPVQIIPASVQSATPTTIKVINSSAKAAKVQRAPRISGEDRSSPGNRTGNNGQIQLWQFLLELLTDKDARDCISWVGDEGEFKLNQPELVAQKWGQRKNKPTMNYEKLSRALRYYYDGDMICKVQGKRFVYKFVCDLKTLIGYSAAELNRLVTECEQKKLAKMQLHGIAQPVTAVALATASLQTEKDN
How it was run: as §1

ERG = target: T4, ERG (Homo sapiens, UniProt P11308 1-479)
T4 sequence: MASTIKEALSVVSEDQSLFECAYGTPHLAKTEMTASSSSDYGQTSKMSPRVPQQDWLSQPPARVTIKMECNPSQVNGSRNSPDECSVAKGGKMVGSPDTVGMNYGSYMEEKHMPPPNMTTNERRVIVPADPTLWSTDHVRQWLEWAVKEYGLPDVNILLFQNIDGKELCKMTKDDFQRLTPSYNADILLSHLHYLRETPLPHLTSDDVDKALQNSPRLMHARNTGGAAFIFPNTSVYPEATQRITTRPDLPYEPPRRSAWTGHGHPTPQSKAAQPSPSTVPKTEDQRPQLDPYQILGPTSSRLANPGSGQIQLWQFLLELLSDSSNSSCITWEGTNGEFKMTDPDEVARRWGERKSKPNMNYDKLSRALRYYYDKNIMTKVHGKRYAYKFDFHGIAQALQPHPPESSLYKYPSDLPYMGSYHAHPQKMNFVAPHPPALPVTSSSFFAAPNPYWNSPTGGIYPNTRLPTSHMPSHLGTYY
How it was run: as §1

ELF1 = ELF1 (Homo sapiens, UniProt P32519 1-619)
Chain of ELF1 (P32519 whole entry): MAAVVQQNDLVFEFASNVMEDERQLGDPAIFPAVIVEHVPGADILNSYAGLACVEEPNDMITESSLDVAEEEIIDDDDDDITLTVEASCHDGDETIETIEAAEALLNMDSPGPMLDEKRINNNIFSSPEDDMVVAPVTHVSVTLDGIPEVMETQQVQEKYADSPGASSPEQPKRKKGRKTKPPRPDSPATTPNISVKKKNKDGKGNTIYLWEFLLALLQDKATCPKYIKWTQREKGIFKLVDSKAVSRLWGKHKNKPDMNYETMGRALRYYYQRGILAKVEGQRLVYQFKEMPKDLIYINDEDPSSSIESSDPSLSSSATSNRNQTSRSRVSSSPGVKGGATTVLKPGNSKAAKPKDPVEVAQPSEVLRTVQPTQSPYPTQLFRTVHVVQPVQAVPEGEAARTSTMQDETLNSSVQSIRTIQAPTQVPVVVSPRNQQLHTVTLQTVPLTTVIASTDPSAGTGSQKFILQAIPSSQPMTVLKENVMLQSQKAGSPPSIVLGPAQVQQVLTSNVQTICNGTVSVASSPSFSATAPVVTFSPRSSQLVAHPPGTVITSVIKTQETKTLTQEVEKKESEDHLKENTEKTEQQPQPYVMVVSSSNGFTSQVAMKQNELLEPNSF
How it was run: as §1

EHF = target: T5, EHF (Homo sapiens, UniProt Q9NZC4 1-300)
T5 sequence: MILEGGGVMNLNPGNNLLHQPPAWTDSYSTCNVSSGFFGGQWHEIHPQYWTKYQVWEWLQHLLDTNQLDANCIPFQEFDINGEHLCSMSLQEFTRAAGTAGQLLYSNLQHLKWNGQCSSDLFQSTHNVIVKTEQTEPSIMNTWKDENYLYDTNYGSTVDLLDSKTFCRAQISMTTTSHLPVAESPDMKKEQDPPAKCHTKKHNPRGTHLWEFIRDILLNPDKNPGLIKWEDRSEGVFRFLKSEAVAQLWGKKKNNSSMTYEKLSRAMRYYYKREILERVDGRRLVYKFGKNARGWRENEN
How it was run: as §1

SPI1 = SPI1 (Homo sapiens, UniProt P17947 1-270)
How it was run: as §1

SPIB = SPIB (Homo sapiens, UniProt Q01892 1-262)
Chain of SPIB (Q01892 whole entry): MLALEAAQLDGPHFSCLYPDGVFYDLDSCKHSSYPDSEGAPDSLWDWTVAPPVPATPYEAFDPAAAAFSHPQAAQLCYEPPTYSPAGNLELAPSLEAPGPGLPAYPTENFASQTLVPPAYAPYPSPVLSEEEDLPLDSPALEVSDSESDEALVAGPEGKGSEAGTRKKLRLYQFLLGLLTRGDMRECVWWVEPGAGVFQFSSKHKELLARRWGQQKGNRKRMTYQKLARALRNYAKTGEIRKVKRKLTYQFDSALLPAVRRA
How it was run: as §1

ELK3 = target: T6, ELK3 (Homo sapiens, UniProt P41970 1-407)
T6 sequence: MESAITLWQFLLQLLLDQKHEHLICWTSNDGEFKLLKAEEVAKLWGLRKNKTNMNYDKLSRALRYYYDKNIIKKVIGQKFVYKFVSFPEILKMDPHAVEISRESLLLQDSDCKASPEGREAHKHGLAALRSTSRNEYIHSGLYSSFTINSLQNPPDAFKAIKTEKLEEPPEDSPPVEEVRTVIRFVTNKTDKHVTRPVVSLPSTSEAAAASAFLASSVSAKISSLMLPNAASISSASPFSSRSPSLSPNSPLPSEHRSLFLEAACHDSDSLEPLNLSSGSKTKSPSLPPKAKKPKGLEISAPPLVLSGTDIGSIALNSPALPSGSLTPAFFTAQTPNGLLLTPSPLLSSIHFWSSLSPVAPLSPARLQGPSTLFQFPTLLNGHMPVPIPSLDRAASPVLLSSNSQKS
How it was run: as §1

Sequence	binding signal (FLI1)	binding signal (ELK1)	binding signal (GABPA)	binding signal (ERG)	binding signal (ELF1)	binding signal (EHF)	binding signal (SPI1)	binding signal (SPIB)	binding signal (ELK3)
GCGATG	1.2 fold enrichment (6-mer frequency, TF over GST control)	1.48 fold enrichment (6-mer frequency, TF over GST control)	1.37 fold enrichment (6-mer frequency, TF over GST control)	1.23 fold enrichment (6-mer frequency, TF over GST control)	1.31 fold enrichment (6-mer frequency, TF over GST control)	1.25 fold enrichment (6-mer frequency, TF over GST control)	1.34 fold enrichment (6-mer frequency, TF over GST control)	1.29 fold enrichment (6-mer frequency, TF over GST control)	1.31 fold enrichment (6-mer frequency, TF over GST control)
CCTACG	1.34 fold enrichment (6-mer frequency, TF over GST control)	1.41 fold enrichment (6-mer frequency, TF over GST control)	1.39 fold enrichment (6-mer frequency, TF over GST control)	1.33 fold enrichment (6-mer frequency, TF over GST control)	1.32 fold enrichment (6-mer frequency, TF over GST control)	1.35 fold enrichment (6-mer frequency, TF over GST control)	1.25 fold enrichment (6-mer frequency, TF over GST control)	1.32 fold enrichment (6-mer frequency, TF over GST control)	1.68 fold enrichment (6-mer frequency, TF over GST control)
TTCTTT	1.18 fold enrichment (6-mer frequency, TF over GST control)	1.13 fold enrichment (6-mer frequency, TF over GST control)	1.21 fold enrichment (6-mer frequency, TF over GST control)	1.27 fold enrichment (6-mer frequency, TF over GST control)	1.35 fold enrichment (6-mer frequency, TF over GST control)	1.11 fold enrichment (6-mer frequency, TF over GST control)	1.23 fold enrichment (6-mer frequency, TF over GST control)	1.21 fold enrichment (6-mer frequency, TF over GST control)	1.17 fold enrichment (6-mer frequency, TF over GST control)
TTCACT	1.22 fold enrichment (6-mer frequency, TF over GST control)	1.32 fold enrichment (6-mer frequency, TF over GST control)	1.33 fold enrichment (6-mer frequency, TF over GST control)	1.36 fold enrichment (6-mer frequency, TF over GST control)	1.43 fold enrichment (6-mer frequency, TF over GST control)	1.32 fold enrichment (6-mer frequency, TF over GST control)	1.33 fold enrichment (6-mer frequency, TF over GST control)	1.24 fold enrichment (6-mer frequency, TF over GST control)	1.37 fold enrichment (6-mer frequency, TF over GST control)
TCTAAA	1.24 fold enrichment (6-mer frequency, TF over GST control)	1.22 fold enrichment (6-mer frequency, TF over GST control)	1.26 fold enrichment (6-mer frequency, TF over GST control)	1.24 fold enrichment (6-mer frequency, TF over GST control)	1.21 fold enrichment (6-mer frequency, TF over GST control)	1.2 fold enrichment (6-mer frequency, TF over GST control)	1.18 fold enrichment (6-mer frequency, TF over GST control)	1.16 fold enrichment (6-mer frequency, TF over GST control)	1.2 fold enrichment (6-mer frequency, TF over GST control)
TCCTTT	1.64 fold enrichment (6-mer frequency, TF over GST control)	1.75 fold enrichment (6-mer frequency, TF over GST control)	1.72 fold enrichment (6-mer frequency, TF over GST control)	1.79 fold enrichment (6-mer frequency, TF over GST control)	1.81 fold enrichment (6-mer frequency, TF over GST control)	1.73 fold enrichment (6-mer frequency, TF over GST control)	1.83 fold enrichment (6-mer frequency, TF over GST control)	1.67 fold enrichment (6-mer frequency, TF over GST control)	1.81 fold enrichment (6-mer frequency, TF over GST control)
AATTCC	1.95 fold enrichment (6-mer frequency, TF over GST control)	1.93 fold enrichment (6-mer frequency, TF over GST control)	1.81 fold enrichment (6-mer frequency, TF over GST control)	1.96 fold enrichment (6-mer frequency, TF over GST control)	1.86 fold enrichment (6-mer frequency, TF over GST control)	2.05 fold enrichment (6-mer frequency, TF over GST control)	1.89 fold enrichment (6-mer frequency, TF over GST control)	2.02 fold enrichment (6-mer frequency, TF over GST control)	1.94 fold enrichment (6-mer frequency, TF over GST control)
CTAAGT	1.21 fold enrichment (6-mer frequency, TF over GST control)	1.17 fold enrichment (6-mer frequency, TF over GST control)	1.26 fold enrichment (6-mer frequency, TF over GST control)	1.18 fold enrichment (6-mer frequency, TF over GST control)	1.2 fold enrichment (6-mer frequency, TF over GST control)	1.26 fold enrichment (6-mer frequency, TF over GST control)	1.19 fold enrichment (6-mer frequency, TF over GST control)	1.24 fold enrichment (6-mer frequency, TF over GST control)	1.16 fold enrichment (6-mer frequency, TF over GST control)
